Publication PMC7862700, “An all-to-all approach to the identification of sequence-specific readers for epigenetic DNA modifications on cytosine”

What was measured:
Assay in all cases: DAPPL (digital affinity profiling via proximity ligation, sequencing); 10 mM Tris-HCl pH 7.5, 50 mM NaCl, 1 mM DTT, 4% glycerol, room temperature, 30 min; GST-TFs on glutathione beads, 16-mer random dsDNA library, 0.1% formaldehyde crosslink after washing; high values mean tight binding
FEV = target: T1, FEV (Homo sapiens, UniProt Q99581 1-238); conditions: protein: recombinant; tags: N-terminal GST; dsDNA, one strand shown
T1 sequence: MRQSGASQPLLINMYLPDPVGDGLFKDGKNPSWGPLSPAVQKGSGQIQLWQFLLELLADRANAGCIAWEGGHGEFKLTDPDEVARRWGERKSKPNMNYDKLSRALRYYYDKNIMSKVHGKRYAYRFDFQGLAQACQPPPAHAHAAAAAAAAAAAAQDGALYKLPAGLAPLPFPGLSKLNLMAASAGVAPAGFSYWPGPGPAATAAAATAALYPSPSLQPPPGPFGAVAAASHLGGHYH
How it was run: (§1)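 Yeast served to express human transcription factors as GST fusions, which were then captured on glutathione beads and labelled with DNA barcodes. Pooled with a tag-only sample, they were incubated with 200 nmole of a 16-mer random double-stranded DNA library for 30 min at room temperature in Tris/NaCl/DTT/glycerol buffer, washed, crosslinked with 0.1% formaldehyde, ligated by proximity, amplified by PCR and sequenced. Dividing each hexamer's read frequency for a factor by its frequency for the tag-only sample gives the binding signal.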

ETV5 = ETV5 (Homo sapiens, UniProt P41161 1-510); conditions: protein: recombinant; tags: N-terminal GST; dsDNA, one strand shown
How it was run: as §1

HSF1 = HSF1 (Homo sapiens, UniProt Q00613 1-529); conditions: protein: recombinant; tags: N-terminal GST; chain copies: 3; dsDNA, one strand shown
How it was run: as §1

SPIC = target: T2, SPIC (Homo sapiens, UniProt Q8N5J4 1-248); conditions: protein: recombinant; tags: N-terminal GST; dsDNA, one strand shown
T2 sequence: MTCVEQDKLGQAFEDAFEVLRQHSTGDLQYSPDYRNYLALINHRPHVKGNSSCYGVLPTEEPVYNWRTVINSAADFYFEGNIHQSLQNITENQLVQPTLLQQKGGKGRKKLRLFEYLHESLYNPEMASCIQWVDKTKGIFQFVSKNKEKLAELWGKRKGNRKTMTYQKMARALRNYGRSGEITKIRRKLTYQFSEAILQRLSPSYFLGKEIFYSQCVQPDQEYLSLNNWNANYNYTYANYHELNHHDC
How it was run: as §1

ELF4 = ELF4 (Homo sapiens, UniProt Q99607 1-663); conditions: protein: recombinant; tags: N-terminal GST; dsDNA, one strand shown
How it was run: as §1

ELK4 = target: T3, ELK4 (Homo sapiens, UniProt P28324-2 1-405); conditions: protein: recombinant; tags: N-terminal GST; dsDNA, one strand shown
T3 sequence: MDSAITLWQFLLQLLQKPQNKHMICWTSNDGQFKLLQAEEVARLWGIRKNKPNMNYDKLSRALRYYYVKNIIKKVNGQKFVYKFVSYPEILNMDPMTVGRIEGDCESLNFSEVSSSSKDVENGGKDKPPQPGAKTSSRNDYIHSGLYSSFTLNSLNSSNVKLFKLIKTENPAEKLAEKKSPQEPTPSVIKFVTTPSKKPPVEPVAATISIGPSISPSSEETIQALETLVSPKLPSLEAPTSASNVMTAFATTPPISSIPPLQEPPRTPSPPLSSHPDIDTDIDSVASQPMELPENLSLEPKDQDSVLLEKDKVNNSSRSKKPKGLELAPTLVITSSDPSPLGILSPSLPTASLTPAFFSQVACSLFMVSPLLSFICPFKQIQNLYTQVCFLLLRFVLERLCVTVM
How it was run: as §1

ETV2 = target: T4, ETV2 (Homo sapiens, UniProt O00321 1-342); conditions: protein: recombinant; tags: N-terminal GST; dsDNA, one strand shown
T4 sequence: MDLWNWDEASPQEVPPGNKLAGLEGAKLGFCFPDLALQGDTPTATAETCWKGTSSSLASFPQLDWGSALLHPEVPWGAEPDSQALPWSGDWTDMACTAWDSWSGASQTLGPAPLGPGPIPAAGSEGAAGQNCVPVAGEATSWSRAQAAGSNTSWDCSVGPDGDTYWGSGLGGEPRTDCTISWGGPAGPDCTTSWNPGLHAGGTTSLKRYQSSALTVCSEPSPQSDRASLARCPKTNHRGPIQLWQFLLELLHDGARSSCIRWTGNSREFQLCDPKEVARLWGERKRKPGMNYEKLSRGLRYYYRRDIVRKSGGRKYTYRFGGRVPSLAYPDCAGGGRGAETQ
How it was run: as §1

ELF3 = target: T5, ELF3 (Homo sapiens, UniProt P78545 1-371); conditions: protein: recombinant; tags: N-terminal GST; dsDNA, one strand shown
T5 sequence: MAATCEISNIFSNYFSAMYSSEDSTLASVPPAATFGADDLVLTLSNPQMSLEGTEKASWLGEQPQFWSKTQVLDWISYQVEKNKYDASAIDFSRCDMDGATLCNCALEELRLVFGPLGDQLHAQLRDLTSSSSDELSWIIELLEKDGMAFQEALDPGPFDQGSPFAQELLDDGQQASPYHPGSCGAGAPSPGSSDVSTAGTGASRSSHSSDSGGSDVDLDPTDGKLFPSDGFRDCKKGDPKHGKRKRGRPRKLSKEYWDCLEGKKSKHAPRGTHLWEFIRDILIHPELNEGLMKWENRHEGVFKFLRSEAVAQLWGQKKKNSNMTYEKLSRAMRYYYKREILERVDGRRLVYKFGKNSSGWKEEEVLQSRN
How it was run: as §1

CRX = CRX (Homo sapiens, UniProt O43186 1-299); conditions: protein: recombinant; tags: N-terminal GST; dsDNA, one strand shown
How it was run: as §1

ETV1 = ETV1 (Homo sapiens, UniProt P50549 1-477); conditions: protein: recombinant; tags: N-terminal GST; dsDNA, one strand shown
How it was run: as §1

ERF = target: T6, ERF (Homo sapiens, UniProt P50548 1-548); conditions: protein: recombinant; tags: N-terminal GST; dsDNA, one strand shown
T6 sequence: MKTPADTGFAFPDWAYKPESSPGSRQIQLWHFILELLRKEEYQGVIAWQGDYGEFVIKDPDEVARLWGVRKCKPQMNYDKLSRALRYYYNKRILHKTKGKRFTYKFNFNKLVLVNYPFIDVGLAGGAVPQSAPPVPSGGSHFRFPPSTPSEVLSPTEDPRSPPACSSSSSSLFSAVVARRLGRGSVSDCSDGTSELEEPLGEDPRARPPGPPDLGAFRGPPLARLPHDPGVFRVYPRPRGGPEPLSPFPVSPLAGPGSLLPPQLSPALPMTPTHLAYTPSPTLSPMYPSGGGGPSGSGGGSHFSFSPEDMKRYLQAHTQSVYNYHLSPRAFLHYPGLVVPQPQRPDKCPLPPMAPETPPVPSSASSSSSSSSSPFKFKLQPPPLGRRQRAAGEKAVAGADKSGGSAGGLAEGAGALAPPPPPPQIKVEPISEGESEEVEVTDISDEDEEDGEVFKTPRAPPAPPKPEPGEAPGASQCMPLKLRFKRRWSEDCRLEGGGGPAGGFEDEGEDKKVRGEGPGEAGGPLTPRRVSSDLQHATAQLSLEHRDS
How it was run: as §1

ETV3L = target: T7, ETV3L (Homo sapiens, UniProt Q6ZN32 1-361); conditions: protein: recombinant; tags: N-terminal GST; dsDNA, one strand shown
T7 sequence: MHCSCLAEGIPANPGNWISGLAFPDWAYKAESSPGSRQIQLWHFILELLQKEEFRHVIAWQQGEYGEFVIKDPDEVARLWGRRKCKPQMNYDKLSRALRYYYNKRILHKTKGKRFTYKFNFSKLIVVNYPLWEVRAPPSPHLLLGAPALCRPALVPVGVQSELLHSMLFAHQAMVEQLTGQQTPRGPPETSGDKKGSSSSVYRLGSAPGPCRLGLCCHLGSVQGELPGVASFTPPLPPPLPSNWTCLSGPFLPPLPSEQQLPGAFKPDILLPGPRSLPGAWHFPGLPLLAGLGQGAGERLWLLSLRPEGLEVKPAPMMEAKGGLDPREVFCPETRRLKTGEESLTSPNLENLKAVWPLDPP
How it was run: as §1

ETS2 = target: T8, ETS2 (Homo sapiens, UniProt P15036 1-469); conditions: protein: recombinant; tags: N-terminal GST; dsDNA, one strand shown
T8 sequence: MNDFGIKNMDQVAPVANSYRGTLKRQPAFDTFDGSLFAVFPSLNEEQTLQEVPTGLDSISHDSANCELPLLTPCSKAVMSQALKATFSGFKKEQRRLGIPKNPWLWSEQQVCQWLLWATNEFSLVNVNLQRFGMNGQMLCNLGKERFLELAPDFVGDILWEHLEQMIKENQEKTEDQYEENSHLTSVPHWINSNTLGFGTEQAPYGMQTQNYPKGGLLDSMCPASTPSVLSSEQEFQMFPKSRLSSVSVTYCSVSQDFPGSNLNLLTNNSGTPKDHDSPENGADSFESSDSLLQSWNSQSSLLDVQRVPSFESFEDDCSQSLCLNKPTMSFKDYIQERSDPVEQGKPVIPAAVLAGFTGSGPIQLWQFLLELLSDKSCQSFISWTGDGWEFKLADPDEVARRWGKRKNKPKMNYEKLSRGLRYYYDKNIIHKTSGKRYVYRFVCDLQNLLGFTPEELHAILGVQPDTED
How it was run: as §1

SPDEF = target: T9, SPDEF (Homo sapiens, UniProt O95238 1-335); conditions: protein: recombinant; tags: N-terminal GST; dsDNA, one strand shown
T9 sequence: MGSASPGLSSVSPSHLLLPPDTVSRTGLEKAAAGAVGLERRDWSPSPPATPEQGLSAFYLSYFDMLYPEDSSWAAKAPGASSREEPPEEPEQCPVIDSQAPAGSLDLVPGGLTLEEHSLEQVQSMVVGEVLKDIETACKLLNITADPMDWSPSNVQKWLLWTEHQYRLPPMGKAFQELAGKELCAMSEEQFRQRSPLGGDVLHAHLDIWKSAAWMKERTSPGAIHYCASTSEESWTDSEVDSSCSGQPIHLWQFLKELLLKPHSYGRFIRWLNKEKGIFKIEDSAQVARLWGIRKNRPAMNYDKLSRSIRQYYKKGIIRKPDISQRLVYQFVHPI
How it was run: as §1

ETV7 = target: T10, ETV7 (Homo sapiens, UniProt Q9Y603 1-341); conditions: protein: recombinant; tags: N-terminal GST; dsDNA, one strand shown
T10 sequence: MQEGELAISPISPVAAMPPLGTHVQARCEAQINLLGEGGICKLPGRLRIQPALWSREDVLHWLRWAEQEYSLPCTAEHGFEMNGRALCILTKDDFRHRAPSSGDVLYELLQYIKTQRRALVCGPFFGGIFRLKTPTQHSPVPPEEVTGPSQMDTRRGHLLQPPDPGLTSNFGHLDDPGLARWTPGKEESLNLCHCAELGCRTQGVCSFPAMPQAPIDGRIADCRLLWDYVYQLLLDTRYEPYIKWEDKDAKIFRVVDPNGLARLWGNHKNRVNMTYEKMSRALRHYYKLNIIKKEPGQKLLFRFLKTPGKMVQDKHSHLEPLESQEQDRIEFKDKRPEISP
How it was run: as §1

ELF5 = target: T11, ELF5 (Homo sapiens, UniProt Q9UKW6-2 1-255); conditions: protein: recombinant; tags: N-terminal GST; dsDNA, one strand shown
T11 sequence: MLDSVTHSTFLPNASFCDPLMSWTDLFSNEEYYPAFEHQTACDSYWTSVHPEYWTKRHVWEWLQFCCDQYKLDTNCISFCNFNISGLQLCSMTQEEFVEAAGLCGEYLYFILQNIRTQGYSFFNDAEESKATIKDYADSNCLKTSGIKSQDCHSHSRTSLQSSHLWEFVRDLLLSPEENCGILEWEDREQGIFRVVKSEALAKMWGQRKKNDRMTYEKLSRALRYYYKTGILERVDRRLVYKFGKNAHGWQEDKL
How it was run: as §1

ETV3 = target: T12, ETV3 (Homo sapiens, UniProt P41162-2 1-143); conditions: protein: recombinant; tags: N-terminal GST; dsDNA, one strand shown
T12 sequence: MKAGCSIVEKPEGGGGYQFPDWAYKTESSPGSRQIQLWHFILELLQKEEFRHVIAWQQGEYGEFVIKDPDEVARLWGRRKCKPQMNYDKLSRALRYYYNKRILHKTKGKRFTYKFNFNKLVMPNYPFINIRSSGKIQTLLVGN
How it was run: as §1

ETV6 = ETV6 (Homo sapiens, UniProt P41212 1-452); conditions: protein: recombinant; tags: N-terminal GST; dsDNA, one strand shown
How it was run: as §1

HSF1, sequence (Q00613 whole entry): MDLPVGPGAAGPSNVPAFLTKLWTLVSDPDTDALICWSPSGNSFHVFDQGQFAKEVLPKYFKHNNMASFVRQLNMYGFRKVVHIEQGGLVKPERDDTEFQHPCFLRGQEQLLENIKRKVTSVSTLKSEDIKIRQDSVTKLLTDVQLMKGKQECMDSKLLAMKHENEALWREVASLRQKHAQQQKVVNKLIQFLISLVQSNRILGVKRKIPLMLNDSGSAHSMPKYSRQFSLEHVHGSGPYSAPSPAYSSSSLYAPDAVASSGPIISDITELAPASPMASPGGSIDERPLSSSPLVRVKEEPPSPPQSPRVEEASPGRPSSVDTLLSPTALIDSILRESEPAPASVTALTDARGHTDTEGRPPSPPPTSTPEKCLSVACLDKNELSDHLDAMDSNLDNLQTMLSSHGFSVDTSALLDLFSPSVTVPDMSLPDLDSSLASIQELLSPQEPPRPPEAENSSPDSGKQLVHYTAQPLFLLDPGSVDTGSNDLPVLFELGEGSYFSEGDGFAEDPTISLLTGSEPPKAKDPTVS
ETV1, sequence (P50549 whole entry): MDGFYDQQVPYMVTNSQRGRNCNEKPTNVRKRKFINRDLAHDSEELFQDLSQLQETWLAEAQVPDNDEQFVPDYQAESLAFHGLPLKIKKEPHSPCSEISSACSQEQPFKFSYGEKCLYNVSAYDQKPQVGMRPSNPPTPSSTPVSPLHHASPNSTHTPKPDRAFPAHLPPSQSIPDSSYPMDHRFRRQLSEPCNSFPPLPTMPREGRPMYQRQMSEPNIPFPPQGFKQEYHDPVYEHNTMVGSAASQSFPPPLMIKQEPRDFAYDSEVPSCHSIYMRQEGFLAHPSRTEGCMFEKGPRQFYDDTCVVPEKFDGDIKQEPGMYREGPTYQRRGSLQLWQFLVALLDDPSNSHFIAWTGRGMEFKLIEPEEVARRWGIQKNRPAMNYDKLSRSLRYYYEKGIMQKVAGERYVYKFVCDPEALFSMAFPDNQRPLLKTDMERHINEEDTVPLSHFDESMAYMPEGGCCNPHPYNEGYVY
ETV5, sequence (P41161 whole entry): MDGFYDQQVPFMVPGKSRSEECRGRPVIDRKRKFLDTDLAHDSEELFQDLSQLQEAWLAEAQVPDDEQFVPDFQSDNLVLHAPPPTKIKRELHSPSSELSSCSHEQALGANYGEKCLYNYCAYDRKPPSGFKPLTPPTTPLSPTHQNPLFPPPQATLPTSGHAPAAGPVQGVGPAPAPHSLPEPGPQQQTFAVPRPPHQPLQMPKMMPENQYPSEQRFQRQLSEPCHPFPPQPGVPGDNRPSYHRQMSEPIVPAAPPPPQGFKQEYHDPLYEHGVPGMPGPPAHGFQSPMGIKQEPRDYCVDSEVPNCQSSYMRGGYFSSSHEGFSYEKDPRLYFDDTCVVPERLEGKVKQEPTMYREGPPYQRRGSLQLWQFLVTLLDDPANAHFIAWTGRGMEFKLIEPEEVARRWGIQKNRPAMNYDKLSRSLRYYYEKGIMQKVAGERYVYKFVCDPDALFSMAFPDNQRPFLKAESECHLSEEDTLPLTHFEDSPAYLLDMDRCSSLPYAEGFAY
ELF4, sequence (Q99607 whole entry): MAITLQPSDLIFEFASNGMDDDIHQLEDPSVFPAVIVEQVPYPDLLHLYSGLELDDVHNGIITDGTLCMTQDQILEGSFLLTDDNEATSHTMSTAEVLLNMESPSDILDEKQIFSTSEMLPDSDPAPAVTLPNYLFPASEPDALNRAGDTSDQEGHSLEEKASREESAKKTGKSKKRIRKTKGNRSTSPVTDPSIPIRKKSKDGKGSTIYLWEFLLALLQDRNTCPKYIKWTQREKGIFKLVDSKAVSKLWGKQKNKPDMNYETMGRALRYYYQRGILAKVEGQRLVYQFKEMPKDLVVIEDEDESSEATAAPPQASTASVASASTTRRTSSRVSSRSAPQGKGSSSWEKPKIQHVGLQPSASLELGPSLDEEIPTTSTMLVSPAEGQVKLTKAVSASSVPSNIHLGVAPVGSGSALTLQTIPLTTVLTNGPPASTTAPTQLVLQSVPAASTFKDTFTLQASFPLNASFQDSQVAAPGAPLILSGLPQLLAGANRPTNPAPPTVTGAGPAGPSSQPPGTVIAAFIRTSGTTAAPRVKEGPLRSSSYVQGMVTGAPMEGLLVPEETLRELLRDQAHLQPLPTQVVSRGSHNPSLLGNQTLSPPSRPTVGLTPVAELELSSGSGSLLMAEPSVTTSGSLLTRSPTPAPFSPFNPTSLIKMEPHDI
ETV6, sequence (P41212 whole entry): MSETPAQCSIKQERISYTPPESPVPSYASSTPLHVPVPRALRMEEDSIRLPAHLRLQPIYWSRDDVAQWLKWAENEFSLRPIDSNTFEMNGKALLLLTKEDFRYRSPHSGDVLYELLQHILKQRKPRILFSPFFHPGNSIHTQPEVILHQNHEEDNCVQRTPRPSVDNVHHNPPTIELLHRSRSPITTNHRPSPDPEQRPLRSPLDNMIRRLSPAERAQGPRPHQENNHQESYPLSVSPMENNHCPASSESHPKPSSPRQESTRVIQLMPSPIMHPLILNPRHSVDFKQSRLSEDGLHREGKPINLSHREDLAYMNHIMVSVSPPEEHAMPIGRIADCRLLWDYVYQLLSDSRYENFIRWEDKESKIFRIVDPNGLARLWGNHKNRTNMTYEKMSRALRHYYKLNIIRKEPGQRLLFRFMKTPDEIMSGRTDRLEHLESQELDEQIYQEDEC
CRX, sequence (O43186 whole entry): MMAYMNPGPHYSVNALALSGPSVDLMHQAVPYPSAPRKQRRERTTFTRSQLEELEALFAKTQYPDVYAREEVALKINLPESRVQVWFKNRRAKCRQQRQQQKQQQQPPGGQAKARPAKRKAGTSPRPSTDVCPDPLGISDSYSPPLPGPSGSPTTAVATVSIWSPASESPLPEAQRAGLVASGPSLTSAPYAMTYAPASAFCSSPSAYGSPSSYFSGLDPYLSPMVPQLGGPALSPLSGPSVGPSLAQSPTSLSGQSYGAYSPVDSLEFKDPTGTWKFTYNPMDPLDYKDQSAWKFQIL

For ATATCA, the binding signal (FEV) was 1.1 fold enrichment (6-mer frequency, TF over GST control), the binding signal (ETV5) was 1.19 fold enrichment (6-mer frequency, TF over GST control) and the binding signal (HSF1) was 1.04 fold enrichment (6-mer frequency, TF over GST control). The binding signal (SPIC) was 1.21 fold enrichment (6-mer frequency, TF over GST control), the binding signal (ELF4) was 1.19 fold enrichment (6-mer frequency, TF over GST control) and the binding signal (ELK4) was 1.16 fold enrichment (6-mer frequency, TF over GST control). For the same sequence, the binding signal (ETV2) was 1.29 fold enrichment (6-mer frequency, TF over GST control), the binding signal (ELF3) was 1.08 fold enrichment (6-mer frequency, TF over GST control) and the binding signal (CRX) was 1.13 fold enrichment (6-mer frequency, TF over GST control). For the same sequence, the binding signal (ETV1) was 1.14 fold enrichment (6-mer frequency, TF over GST control), the binding signal (ERF) was 1.19 fold enrichment (6-mer frequency, TF over GST control) and the binding signal (ETV3L) was 1.1 fold enrichment (6-mer frequency, TF over GST control). For the same sequence, the binding signal (ETS2) was 1.2 fold enrichment (6-mer frequency, TF over GST control), the binding signal (SPDEF) was 1.2 fold enrichment (6-mer frequency, TF over GST control) and the binding signal (ETV7) was 1.13 fold enrichment (6-mer frequency, TF over GST control). The binding signal (ELF5) was 1.11 fold enrichment (6-mer frequency, TF over GST control), the binding signal (ETV3) was 1.23 fold enrichment (6-mer frequency, TF over GST control) and the binding signal (ETV6) was 1.18 fold enrichment (6-mer frequency, TF over GST control).
